# Sampled rows, rich in hits. Any-hit rate of the full collection: about 6.8%.
# Spn PMK inh: blocks S. pneumoniae phosphomevalonate kinase; purified PMK, PK/LDH-coupled NADH absorbance 340 nm; inhibition, % at 10 µM; actives 0.49% (n = 65,000); AID 539;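 active = top-ranked compounds by inhibition in the single 10 µM screen, taking a fixed number of the strongest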
# Spn MK inh: S. pneumoniae mevalonate kinase inhibition; purified MK, PK/LDH-coupled NADH absorbance 340 nm; inhibition, % at 10 µM; actives 0.48% (n = 65,000); AID 555;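 active = ranked among the strongest by inhibition in the single 10 µM screen, a fixed top-ranked set picked for dose follow-up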
# NADH enzymes: inhibition of NAD/NADH coupling enzymes, library profiling; coupled PK/LDH NADH assays, four targets; IC50, µM (doses to about 10 µM); actives 0.02% (n = 65,000); AID 774;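 active = single-dose screening hits from any of four coupled enzyme assays that gave an IC50 when retested across doses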;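 also: the DPM-DC format reads NADH fluorescence rather than 340 nm absorbance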
# A340 absorber: compounds absorbing at 340 nm. compound absorbance at 340 nm, fold over control. fold change at 10 µM. 65,000 tested, under 10 active;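 active = at 10 µM dose, initial 340 nm absorbance at least 2 fold that of control wells; inactive = change under 2 fold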;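 also: initial absorbance extrapolated from kinetic A340 decline of NADH oxidation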
# Spn DPM-DC inh: S. pneumoniae DPM-DC inhibition. purified DPM-DC, PK/LDH coupled NADH fluorescence. calls only at 10 µM. AID 556. actives 0.49% (n = 65,000);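 active = the 320 compounds with the highest percent inhibition in the single-dose primary screen, excluding strongly autofluorescent ones, cut at about 32% in these data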;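 also: kinetic rate of NADH fluorescence loss reporting ADP formed by the decarboxylase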
# Fluor 339 460: intrinsic fluorescence of library compounds, ex339/em460 – biochemical, MLSMR library, data from DPM-DC assay, artefact control, profiling panel. fluorescence fold increase at 10 µM. AID 709. actives 5.5% (n = 65,000). compound autofluorescence, ex339/em460 nm, NADH buffer; active compounds read high; 1 = no-compound wells, NADH background;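 active = at 10 µM, mean starting fluorescence two-fold or more over control wells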;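 also: signal is the first read of a kinetic run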
# A number is an active result; 0 = inactive; - = no result given; + = active, no number.
SMILES,Spn PMK inh,Spn MK inh,NADH enzymes,A340 absorber,Spn DPM-DC inh,Fluor 339 460
C=CCNc1ncnc2c1[nH]c1ccc(C)cc12,0,0,0,0,-,4
COc1ccccc1-n1c(=O)[nH]c2c(C(N)=O)nc(-c3cccnc3)nc21,0,0,0,0,-,2.5
COc1ccc2cc3cc(C(=O)NCCN4CCN(Cc5ccccc5)CC4)oc3nc2c1,0,0,0,0,-,5.2
N#Cc1nc(Cc2cccc3ccccc23)oc1N1CCCCC1,0,0,0,0,0,0
N#Cc1nc(-c2cccs2)oc1NCCc1ccccc1,0,0,0,0,-,2.49
COc1ccc(C(=O)N(Cc2nc(-c3ccc(C)cc3)no2)C2CCCCC2)cc1OC,0,0,0,0,0,0
CCn1c(SCC(=O)N2CCN(c3ccccc3F)CC2)nnc1-c1ccoc1C,0,0,0,0,0,0
CCCCSc1nc(N)c(NC(=O)c2ccco2)c(=O)[nH]1,0,0,0,0,0,0
COc1ccc(S(=O)(=O)N(Cc2cc3ccc(OC)cc3[nH]c2=O)CC2COCCO2)cc1 (stereo not given),0,0,0,0,0,2.3
COc1ccc(NS(=O)(=O)c2ccc(NS(=O)(=O)c3ccc(C)cc3)cc2)nn1,0,0,0,0,0,0
COc1ccccc1-n1c(=O)[nH]c2c(C(N)=O)nc(C3CCCCC3)nc21,0,0,0,0,0,0
CCC(=O)OC1=C2C(=Nc3c(c(=O)n(C)c(=O)n3C)C2c2ccccc2)c2ccccc21 (stereo not given),0,0,0,0,0,0
O=C1NC2=C(C(=O)c3ccccc32)C(c2ccccc2)N1 (stereo not given),0,0,0,0,0,0
Cc1ccc2cc(COC(=O)c3ccncc3)c(=O)[nH]c2c1,0,0,0,0,0,0
COc1ccc(NC(=O)N(CCC(C)C)C(C)c2ccccn2)c(OC)c1 (stereo not given),0,0,0,0,0,0
Cc1c2c(nc3c(C(=O)NC4CCCC4)cnn13)CCCC2,0,0,0,0,-,4.9
O=C(c1n[nH]c(=O)c2ccccc12)N1CCN(C2c3ccccc3-c3ccccc32)CC1,29,0,0,0,0,0
C/C(=N\n1nnnc1Nc1ccccc1)c1ccc(N)cc1,0,0,0,0,0,0
Cc1cc(C(F)F)n2ncc(C(=O)NCc3ccccc3C(F)(F)F)c2n1,0,0,0,0,0,0
CCOc1nc(-c2ccccc2)ccc1-c1noc(-c2ccncc2)n1,0,0,0,0,-,3.3
CCOC(=O)CSc1nc2ccc(N3CCOCC3)cc2c(=O)n1Cc1ccc2c(c1)OCO2,0,0,0,0,0,2.3
O=C1c2ccccc2C(O)N1Cc1ccco1 (stereo not given),0,0,0,0,0,0
CCOC(=O)c1sc(=NC(=O)c2ccc(S(=O)(=O)N3CCOCC3)cc2)n(C)c1C,0,0,0,0,0,0
Cc1cccn2c(=O)c3cc(C(=O)NCc4cccnc4)c(=N)n(C)c3nc12,0,0,0,0,0,0
COC(=O)C1=C(C)NC2=C(C(=O)CCC2)C1c1ccccn1 (stereo not given),0,0,0,0,-,2.14
SMILES,Spn PMK inh,Spn MK inh,NADH enzymes,A340 absorber,Spn DPM-DC inh,Fluor 339 460
Cc1cccn2c(=O)c3cc(C(=O)NCc4ccco4)c(=N)n(CCOCCO)c3nc12,0,0,0,0,-,5.04
CC(=O)Nc1nnc(-c2ccc3c(c2)CCCC3)o1,0,0,0,0,0,0
CC1=C(C(=O)Nc2cccc(C)n2)C(c2ccc3c(c2)OCO3)C2=C(CC(c3ccco3)CC2=O)N1 (stereo not given),0,0,0,0,0,2.3
CCc1cc2c3c(c(=O)oc2cc1O)CCCC3,0,0,0,0,-,2.17
COc1ccc(-n2nc3ccc(NS(C)(=O)=O)cc3n2)cc1Cl,0,0,0,0,-,3.8
Cc1ccc(S(=O)(=O)c2cc3c(=O)n4ccccc4nc3n(Cc3ccco3)c2=N)cc1,0,0,0,0,-,3.6
Cc1cccc2cc(CN(Cc3ccco3)S(=O)(=O)c3ccc4c(c3)OCCO4)c(=O)[nH]c12,0,0,0,0,+,0
CCN(CC)S(=O)(=O)c1cccc(-c2nnc(SCC(=O)c3ccc(Cl)s3)n2C)c1,0,0,0,0,0,0
CN(C(=O)c1cccs1)c1ccccc1C(=O)O,0,0,0,0,-,2.2
NC(=O)C1CCCN(C(=O)Nc2cccc3ccccc23)C1 (stereo not given),0,0,0,0,0,2.3

# Screens: PubChem, SRMLSC
